TLR4-MyD88 BLA: blocks binding of human TLR4 to MyD88; AID 861; 200,000 tested, 0.18% active; inhibition, % at 8.4 µM; HeLa CL3-4 TLR4/MyD88 BLA complementation, FRET ratio; in the data active = inhibition above about 25%;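 also: 0% = vehicle and 100% = reference inhibitor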
Mcl1 Noxa PPI: Mcl-1/Noxa interaction inhibition; 220,000 tested, 1.5% active; TR-FRET Mcl-1/Noxa peptide binding, 2 h; inhibition, % at 21.7 µM; Q07820;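 active = compounds that cut the protein-peptide binding signal by more than 50% relative to plate controls in a single-dose test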;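 also: His-tagged Mcl-1 with rhodamine Noxa BH3 peptide and terbium anti-His antibody; 0% = Mcl-1 plus Noxa peptide wells and 100% = peptide-only wells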
NOD2 RIPK2 PPI: blocks binding of human NOD2 to RIPK2. O43353. CHO BLA complementation NOD2-RIPK2, CCF4 ratio. inhibition, % at 4.98 µM. 360,000 tested, 0.38% active. AID 624267; in the data active = inhibition above about 21%;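 also: 0% = vehicle only and 100% = reference blocker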
Bim-Mcl-1: disrupts Bim peptide binding to human Mcl-1. Q07820. Bead-based flow cytometry, Bim peptide-Mcl-1 binding. inhibition, % at 10 µM. 190,000 tested, 0.1% active. AID 1009; in the data active = inhibition above about 40%;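 also: 0% = no compound tracer wells and 100% = peptide blocker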
Mcl1 Bid PPI: disrupts binding of human Mcl-1 to Bid peptide; TR-FRET Mcl-1/Bid-Dy647 peptide binding, 1536-well; 220,000 tested, 0.97% active; inhibition, % at 21.7 µM;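 active = compounds that cut the binding signal by more than half at the single screening dose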;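 also: His-tagged Mcl-1 with europium anti-His antibody binding Bid BH3 peptide; 0% = Mcl-1 plus peptide wells and 100% = peptide-only wells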
TLR9-MyD88 inh: TLR9-MyD88 interaction inhibition; 340,000 tested, 0.21% active; Q9NR96+Q99836; inhibition, % at 4.98 µM; CHO BLA complementation TLR9-MyD88, CCF4 FRET ratio; AID 504734;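 active = inhibition above the mean over all tested compounds plus 3 SD, cut at about 21% in these data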;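 also: 0% = DMSO only wells and 100% = clavulanate BLA inhibitor control wells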
TLR4-MyD88 conf: TLR4-MyD88 interaction inhibition confirmed; HeLa CL3-4 BLA complementation, CCF4 FRET ratio; shares compounds with TLR4-MyD88 BLA; AID 941; 350 tested, 50% active; inhibition, % at 8.4 µM;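 active = mean inhibition across three repeat runs above about 25% carried over from the earlier screen, limit read from the data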;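 also: plate controls were DMSO only for no effect and clavulanic acid blocking BLA at full dose for full effect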
BLA inhibitor ct: beta-lactamase inhibition flagged in TLR4-MyD88 counter-screen; HeLa BLA reporter, CCF4 FRET ratio; 350 tested, 63% active; inhibition, % at 8.4 µM; shares compounds with TLR4-MyD88 BLA; AID 1237;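 active = mean inhibition over three repeats above about 26% taken from the earlier screen, limit read from the data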;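 also: HeLa cells stably expressing beta-lactamase reporter as counterscreen for TLR4-MyD88 inhibitors; 0% = DMSO and 100% = clavulanic acid full inhibition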
TLR9-MyD88 conf: confirmation of human TLR9-MyD88 binding inhibitors | shares compounds with TLR9-MyD88 inh | 680 tested, 51% active | CHO TLR9/MyD88 BLA complementation, CCF4 FRET ratio | inhibition, % at 4.98 µM;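 active = mean inhibition across three repeats above about 21% taken from the earlier screen, limit read from the data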;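 also: blue over green emission ratio reports constitutive TLR9 MyD88 association via BLA complementation; 0% = DMSO vehicle wells and 100% = clavulanate BLA inhibitor wells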
BLA counter-1: non-selective beta-lactamase inhibitors in TLR9-MyD88 counter-screen. shares compounds with TLR9-MyD88 inh. CHO-BLA cells, CCF4 FRET ratio, BLA reporter. inhibition, % at 4.98 µM. 680 tested, 7% active. AID 540251;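 active = mean inhibition above a 50% cutoff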;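 also: counterscreen of TLR9-MyD88 hits on CMV-driven BLA in CHO-K1 cells; 0% = DMSO alone and 100% = clavulanate blocking BLA; higher means less blue over green ratio so more BLA blockade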
TLR9 CHO tox: counter-screen for TLR9-MyD88 inhibitors: cytotoxicity in CHO cells. shares compounds with TLR9-MyD88 inh. luminescence. inhibition, % at 4.98 µM. 680 tested, 39% active. AID 588336; in the data active = inhibition above about 11%
NOD2-RIPK2 conf: confirmation of human NOD2-RIPK2 interaction inhibitors | CHO cells, NOD2-RIPK2 BLA complementation, CCF4 FRET | AID 624370 | 1,200 tested, 70% active | shares compounds with NOD2 RIPK2 PPI | inhibition, % at 4.98 µM;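 active = mean inhibition across replicates above a set limit taken from the earlier primary screen, cut at about 21% in these data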;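 also: 0% = DMSO-only wells and the high end = clavulanate BLA-blocked wells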
BLA counter-2: NOD2-RIPK2 counterscreen BLA reporter activity; shares compounds with NOD2 RIPK2 PPI; CHO BLA reporter, CCF4 FRET ratio; inhibition, % at 4.98 µM; 1,200 tested, 57% active;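 active = mean inhibition above the low-control mean inhibition plus three low-control SD, cut at about 11% in these data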;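 also: 0% = DMSO only wells and 100% = clavulanate high control wells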
* marks the source's active call; other numbers are inactive results; . = not tested or not shown; ! = not confirmed by another sample. Rows were chosen to be rich in hits. Some 1.8% of all compounds tested hit in one or more screens of this group.

SMILES	TLR4-MyD88 BLA	Mcl1 Noxa PPI	NOD2 RIPK2 PPI	Bim-Mcl-1	Mcl1 Bid PPI	TLR9-MyD88 inh	others
O=C1NCN(c2ccccc2)C12CCN(C(c1cc3ccccc3o1)c1nnnn1Cc1ccccc1)CC2 (stereo not given)	.	.	1.1	.	.	.
O=C1CC=C2C3CC4N(CCC45c4cc(O)c(O)cc4N1C25)CC3=CCBr (stereo not given)	.	.	2.5	.	.	-2.6
Cc1ccc2c(c1)=C/C(=C\c1c(O)[nH]c(=S)[nH]c1=O)C(=O)N=2	-19.4	56.7*	.	-2.0	-20.5	.
C=C1C(=O)O[C@@H]2C[C@@H](C)[C@@H]3C4OC4C(=O)[C@@]3(C)[C@@H](O)[C@H]12 (stereo not given in full)	.	-9.2	54.5*	.	-23.8	24.3*	TLR9-MyD88 conf=25.9*;BLA counter-1=32.8;TLR9 CHO tox=100.4*;NOD2-RIPK2 conf=51.6*;BLA counter-2=23.5*
O=C(NC(=O)N1CCC2(CC1)OCCO2)c1ccc(Cl)cc1	-2.1	-21.9	-2.5	1.0	-5.9	1.6
COC(=O)C1=C(c2c(C)noc2C)C[C@@H]2CC[C@H]1N2C(=O)NCC1CC1	.	.	5.7	.	.	2.0
O=c1c2ccccc2[se]n1-c1ccccc1	5.5	1.0	10.2	0.0	-37.9	26.9*	TLR9-MyD88 conf=19.2;BLA counter-1=-0.9;TLR9 CHO tox=26.3*
CN(C)c1ccc(/C=C/[N+](=O)[O-])cc1	-4.5	38.5	28.2*	0.0	-45.9	24.3*	TLR9-MyD88 conf=2.8;BLA counter-1=3.9;TLR9 CHO tox=-1.6
CN1CCCCC1c1ccc(-c2cccnc2)nc1 (stereo not given)	-23.4	21.2	-1.0	3.0	69.8*	9.7
CN(C)CC(C(=O)Cc1ccccc1)c1ccccc1 (stereo not given)	.	.	56.8*	.	.	-18.6	NOD2-RIPK2 conf=10.7;BLA counter-2=-5.6
Cc1ccc(-n2nc(C)cc2NC(=O)COc2cc(C)cc3oc(=O)c4c(c23)CCC4)cc1	6.8	106.0*	-4.4	-1.0	5.7	7.0
C=C1C(=O)O[C@@H]2C[C@@H](C)[C@@H]3C=CC(=O)[C@@]3(C)[C@@H](OC(=O)CC(=O)O[C@H]3[C@@H]4C(=C)C(=O)O[C@@H]4C[C@@H](C)[C@@H]4C=CC(=O)[C@]43C)[C@H]12	.	13.1	88.2*	.	-25.4	32.4*	TLR9-MyD88 conf=43.3*;BLA counter-1=35.1;TLR9 CHO tox=99.0*;NOD2-RIPK2 conf=86.6*;BLA counter-2=43.8*
CC=CC(C)=CC(C)C(=O)CC(O)CC1CC(=O)NC(=O)C1 (stereo not given)	.	.	11.5	.	.	-13.3
CC1(C)OC(c2ccccc2)=C/C(=C/C=C2C(=O)NC(=O)NC2=O)O1	23.5	15.0	32.2*	0.0	-20.6	34.1*	TLR9-MyD88 conf=23.6*;BLA counter-1=27.5;TLR9 CHO tox=-3.5;NOD2-RIPK2 conf=56.5*;BLA counter-2=56.4*
O=C1NCN(c2ccccc2)C12CCN(C(c1cc3ccccc3o1)c1nnnn1C1CCCC1)CC2 (stereo not given)	.	.	5.7	.	.	.
CCn1cc(CN2CCCC(C(=O)c3sccc3C)C2)cn1 (stereo not given)	-21.3	-2.3	-7.1	-1.0	-22.9	-1.6
COc1cc(/C=C/c2nc3ccccc3c(=O)n2-c2ccc(O)cc2)ccc1O	.	.	9.9	.	.	13.5
COC1C(O)C(C)OC(OC2CCC3(C)C(CCC4C3C(O)CC3(C)C(C5=CC(=O)OC5)CCC43O)C2)C1O (stereo not given)	.	.	9.6	.	.	-8.0
C[C@@H]([C@@H](O)c1ccccc1)N(C)C(=O)Cc1ccccc1	.	.	-3.6	.	.	0.1
CC(=O)O[C@H]1C[C@@H]2OC3C=C(C)CCC3(C)[C@@]1(C)[C@@]21CO1 (stereo not given in full)	.	.	24.3*	.	.	-2.3	NOD2-RIPK2 conf=28.5*;BLA counter-2=0.2
O=C1CCC2(O)C3Cc4ccc(O)c5c4C2(CCN3Cc2ccoc2)C1O5 (stereo not given)	.	.	-11.9	.	.	-9.2
COc1ccccc1-n1c(-c2cccs2)nc2ccccc2c1=O	-1.2	7.0	5.1	2.0	-12.4	-23.0
CC(=O)OC1CC2OC3C=C(C)CCC3(C)C1(C)C21CO1 (stereo not given)	.	.	25.4*	.	.	.	NOD2-RIPK2 conf=26.9*;BLA counter-2=0.1
CCOC(=O)c1ccccc1N	.	.	-5.3	.	.	2.5
C=C1C(=O)OC2CC(C)C3C=CC(=O)C3(C)C(O)C12 (stereo not given)	.	.	20.4	.	.	8.5
SMILES	TLR4-MyD88 BLA	Mcl1 Noxa PPI	NOD2 RIPK2 PPI	Bim-Mcl-1	Mcl1 Bid PPI	TLR9-MyD88 inh	others
CCOC(=O)c1cnc(SCc2ccc(Cl)c(Cl)c2)nc1N1CC1	.	.	1.2	.	.	0.0
C[C@@H]1CN([C@@H](C)CO)C(=O)CCCn2nncc2CO[C@H]1CN(C)C(=O)Oc1ccccc1	.	.	-5.4	.	.	-10.2
CC(C)COC(=O)N1Cc2ccccc2-n2nncc2C1	.	.	-5.8	.	.	-3.0
COc1ccc(-n2c(/C=C/c3ccc(O)c(O)c3)nc3ccccc3c2=O)cc1	.	.	18.7	.	.	23.8*	TLR9-MyD88 conf=4.8;BLA counter-1=6.5;TLR9 CHO tox=8.3
C1=CC(Cc2cncs2)c2ccccc21 (stereo not given)	.	.	-3.3	.	.	5.0
C[C@]12CC[C@@H]3c4ccc(O)c(O)c4CC[C@H]3[C@@H]1CC[C@@H]2O	.	63.9*	-5.1	4.0	-76.2	-3.2
COc1cc2nc(N3CCN(C(=O)c4ccco4)CC3)nc(N)c2cc1OC	0.7	58.2*!	-20.1	3.0	67.4*!	-3.9
CCCCOC(=O)c1ccccc1C(=O)OCCCC	.	.	-3.4	.	.	25.2*	TLR9-MyD88 conf=5.0;BLA counter-1=2.5;TLR9 CHO tox=1.8
Nc1ccc(S(=O)(=O)N2CCCCC2c2cccnc2)cc1 (stereo not given)	-7.9	-6.1	5.1	-4.0	-5.8	1.5
CC1CC(C)(O)CC(C(O)CC2CC(=O)NC(=O)C2)C1=O (stereo not given)	.	.	21.1*	.	.	-8.9	NOD2-RIPK2 conf=25.0*;BLA counter-2=-4.2
CNc1cc(Cl)c2nonc2c1[N+](=O)[O-]	52.1*	33.0	93.1*	-1.0	-35.4	79.8*	TLR4-MyD88 conf=54.7*;BLA inhibitor ct=43.6*;TLR9-MyD88 conf=68.4*;BLA counter-1=27.6;TLR9 CHO tox=100.3*;NOD2-RIPK2 conf=102.2*;BLA counter-2=60.3*

Assay outcomes as filed in PubChem BioAssay.
